AmpC inh no detg = blocks E. coli AmpC beta-lactamase in detergent-free assay. P00811. AmpC nitrocefin hydrolysis, absorbance 480 nm, 0.0001% Triton. Potency, µM (doses to about 57.1 µM), for the others: at the highest dose activity change, negative = inhibition, usual class: inhibitors. actives 0.52% (n = 330,000). AID 485341;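 further: potency means the concentration at half of the fitted maximal effect; plate controls were no compound for no effect and no enzyme for full effect; nearly all actives have a fitted effect of over 20% in size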
Target sequence (P00811 whole entry, looked up): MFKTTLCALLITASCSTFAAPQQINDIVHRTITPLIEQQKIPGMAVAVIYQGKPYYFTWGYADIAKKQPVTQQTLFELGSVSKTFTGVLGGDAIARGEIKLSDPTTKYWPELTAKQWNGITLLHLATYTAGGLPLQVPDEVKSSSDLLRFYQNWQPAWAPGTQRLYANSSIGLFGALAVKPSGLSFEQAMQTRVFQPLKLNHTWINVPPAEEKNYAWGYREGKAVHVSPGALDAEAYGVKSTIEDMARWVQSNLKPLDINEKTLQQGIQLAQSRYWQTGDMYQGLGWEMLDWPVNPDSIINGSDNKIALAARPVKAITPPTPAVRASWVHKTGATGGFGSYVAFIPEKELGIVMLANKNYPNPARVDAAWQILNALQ
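AmpC (5.3 nM in the dispensed reagent) in 20 mM phosphate pH 7.0 with 0.01% (detergent screen) or 0.0001% Triton X-100 was preincubated with compounds for 15 min at room temperature. Nitrocefin was then added from an 800 uM solution, and hydrolysis was followed at 480 nm.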
CHX counter = counter-screen hit for Shiga toxin inhibitors, cycloheximide; max response, %; cell reporter, cycloheximide protein synthesis inhibition counterscreen; actives 12% (n = 300,000); in the data active means max response mostly above about 13%, no sharp cut-off; inactive means mostly below about 14%; further: read at 38.3 µM for the half of the compounds with a filed dose; 0% is about no effect
AmpC inh detg = blocks E. coli AmpC beta-lactamase in detergent assay; Potency, µM (titrated, usually from 114 µM), for the others: at the highest dose activity change, negative = inhibition, most hits filed as inhibitors; actives 0.041% (n = 370,000); AmpC hydrolysis of nitrocefin, absorbance 480 nm, 0.01% Triton; AID 485294;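 further: potency means the concentration at half of the fitted maximal effect; 0% = no-compound wells and -100% = no-enzyme wells; nearly all actives have a fitted effect of over 25% in size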
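20 mM phosphate pH 7.0 + 0.01% (detergent screen) or 0.0001% Triton X-100; 5.3 nM AmpC reagent; cpd preinc 15 min RT; nitrocefin (800 uM stock) to start; A480 q20 s × 4 min; Activity was normalised to no-enzyme and no-compound control wells.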
AMA1 RON2 block = AMA1-RON2 (P. falciparum) interaction inhibition; Potency, µM (series often up to 58.2 µM), without a hit: at the highest dose activity change, negative = inhibition, actives largely listed as inhibitors; AlphaScreen AMA1-biotinylated RON2 peptide binding; actives 0.2% (n = 360,000);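 further: potency means the concentration at half of the fitted maximal effect; 0% = vehicle wells and -100% = peptide control; nearly all actives have a fitted effect of over 45% in size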
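AMA1 (3D7) with his tag at 25 nM final met compounds first, then biotinylated RON2 peptide at 25 nM; detection used donor plus acceptor beads, 10 µg/mL apiece, read by AlphaScreen after 30 min at room temperature.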
SARS PLpro yeast = blocks SARS-CoV papain-like protease in a yeast assay; actives 0.19% (n = 330,000); S. cerevisiae expressing SARS-CoV PLpro, growth rescue; Potency, µM (doses to about 32.9 µM), for the others: at the highest dose activity, positive = growth rescue, usual class: activators; AID 485353; calls by dose curve; further: potency means the concentration at half of the fitted maximal effect; 0% is about no effect; nearly all actives have a fitted effect of over 55% in size
Shiga toxin inh = Shiga toxin inhibition. Vero cells, Shiga toxin protein synthesis inhibition reporter. inhibition, % at 38.7 µM. actives 9.2% (n = 290,000). AID 2315; in the data active means inhibition mostly above about 28%, no sharp cut-off; inactive means mostly below about 43%; further: 0% is about no effect
Numbers without * were called inactive; ? = inconclusive; nt = no result shown; + = active, no number; ! = a repeat was not active; [ ] = another dose, or the depositor's remark. The entries come from a sample that favours hits as a whole. Unless noted, the call rests on the fitted dose curve; in most records, active means well fitted curve in the direction sought with a large enough effect; inconclusive means small, poorly fitted or top-dose-only effect, or another doubt; inactive means no such curve, though single readings can be large; an effect the other way counts as inactive or inconclusive.

SMILES | AmpC inh no detg | CHX counter | AmpC inh detg | AMA1 RON2 block | SARS PLpro yeast | Shiga toxin inh
CCOC(=O)c1[nH]c(C)c(CCC(=O)NCc2ccc(CC)cc2)c1C | nt | nt | -6% | nt | nt | nt
Cc1ccc(NC(=S)NNC(=O)CSc2nnc(-c3ccc(Cl)cc3)n2C2CCCCC2)cc1 | -17% | -4 | -12% | 33% | 26% | -4
CCOC(=O)C1(Cc2cccc(OC)c2)CCCN(C(=O)CCN2CCCO2)C1 (stereo not given) | 88% | 57* | -1% | -10% | 6% | 148*
O=C(c1ccco1)N1CCN(c2nc3ccsc3c(=O)s2)CC1 | ? | 31* | ? | 0% | -2% | 49*
Cc1ccc(NC(=O)Cc2coc3c(C)c(C)ccc23)c(C)c1 | nt | nt | 27% | nt | nt | nt
O=C(NCCN1CCN(C(=O)c2ccc(Br)cc2)CC1)c1ccc(Br)cc1 | 161% | -1 | -7% | -8% | nt | -11
O=C(CN1CCN(C(=O)c2ccc(OCc3cn4ccccc4n3)cc2)CC1)Nc1cccc(F)c1 | 155% | nt | nt | -6% | -1% | nt
Cc1ccc(S(=O)(=O)N(Cc2ccccc2)c2ccccc2C(=O)Nc2ccccc2C(=O)NCc2ccco2)cc1 | -24% | 31* | -2% | -7% | 17% | 55*
CNC(=O)C(C)c1ncc(C(F)(F)F)cc1Cl (stereo not given) | -1% | -1 | 0% | -8% | 0% | 2
O=C(CCc1nnc(Cc2ccc(-c3ccccc3)cc2)o1)N1CCCC1 | 149% | -3 | 6% | 24% | 0% | -17
COc1ccccc1C(=O)N(C)c1nnc(-c2ccccc2)s1 | 37% | 37* | -6% | 7% | 2% | 66*
COc1cc2ccccc2cc1C(=O)Nc1nccs1 | 0% | 27* | -6% | 1% | -12% | 49*
COC(=O)C1=C(C)N(Cc2ccc(C)cc2)C(=O)/C1=C\c1cc(OC)c(OC)c(OC)c1 | 88% | -2 | -11% | 35µM* | -4% | -8
Cc1ccc(C)c(C(=O)CCC(=O)NCc2ccc(Cl)cc2)c1 | -11% | 7 | 5% | -13% | -3% | -2
CCCc1cc(=O)oc2cc(OCC(=O)Nc3cc(C)on3)ccc12 | -16% | 1 | -7% | 15% | 12% | -1
CCCn1c(SCC(=O)Nc2ccc3c(c2)OCO3)n[nH]c1=O | -9% | nt | nt | -4% | 1% | nt
CCOC(=O)c1[nH]c(C)c(C(=O)Nc2ccc3c(c2)CCC3)c1C | -19% | 10 | -1% | 2% | 0% | 14
COc1ccc(C(CCNCc2ccc(OC(C)C)cc2)C(C)C)cc1 (stereo not given) | 10% | -4 | 8% | -12% | 0% | -9
COc1cc(NC(=O)C/C(C)=N/NC(=O)c2cccc(O)c2)c(OC)cc1Cl | -6% | 30* | -12% | 25% | -3% | 129*
CCCCN(C)CCC(=O)Nc1ccc(C)cc1 | -49% | 1 | -6% | -4% | 7% | -1
O=C(Nc1cccc(NC(=O)c2nccc3ccccc23)c1)c1ccco1 | -11% | 45* | -10% | -3% | -7% | 130*
Cc1cc(-c2nnc(CCC(=O)NCc3ccc(F)c(F)c3)o2)no1 | -9% | -3 | -12% | 4% | 0% | -10
Cc1ccccc1Cn1cnc2ccccc21 | -16% | 2 | 1% | -1% | 0% | -9
CCOC(=O)N1CCN(C(=O)c2ccc3nc(N4CCCCC4)sc3c2)CC1 | 79% | 14* | -3% | -19% | -9% | 18
COc1ccc(C2NC3=C(CCC3)C3(C#N)C4(N=C(N)C23C#N)OCCO4)cc1 (stereo not given) | 7% | 3 | 9% | -4% | 8% | 34
SMILES | AmpC inh no detg | CHX counter | AmpC inh detg | AMA1 RON2 block | SARS PLpro yeast | Shiga toxin inh
COc1ccc(N=C2NC(=O)/C(=C\c3ccco3)S2)cc1 | -40% | 23* | 5% | -11% | -1% | 66*
CCCCN1CC(N2CCN(Cc3ccccc3)CC2)CS1(=O)=O (stereo not given) | nt | nt | nt | 3% | nt | nt
COc1ccc(NC(=O)COc2ccc(/C=N/O)cc2OC)cc1 | -28% | 31* | 8% | -5% | -4% | 52*
O=C(Nc1c(-c2ccccc2)nc2ccccn12)c1ccco1 | -12% | 12* | -9% | 4% | 1% | 5
N#C/C(=C/c1ccc(N2CCCCCC2)o1)c1ccc(Cl)cc1 | -15% | 26 | -8% | -14% | -27% | 22
Cc1csc(NC(=O)c2ccc(OCC3CCCO3)cc2)n1 (stereo not given) | -13% | 14* | 5% | 2% | -3% | 39
COc1ccc(-c2csc(NC(=O)CSc3n[nH]c(N)n3)n2)cc1 | -33% | 12 | 3% | 23% | -3% | 31
COc1ccc(/C(N)=N/OC(=O)Cc2ccc(C)cc2)cc1OC | 65% | 15* | -14% | 0% | -16% | -5
C[C@]12CC(=CO)C(=O)C[C@@H]1CC[C@@H]1[C@@H]2CC[C@@]2(C)[C@H]1CC[C@]2(C)O | -26% | 0 | 50µM* | nt | -5% | -3
Cc1csc(N/N=C/c2c(F)cccc2Cl)n1 | -32% | 38* | 3% | 81% | -6% | 86*
Cc1ccc(N(C(=O)CNC(=O)c2ccco2)C(C(=O)NC2CCCCC2)c2cccnc2)cc1 (stereo not given) | 40% | -2 | 2% | -8% | 0% | -6
Clc1ccc(OCc2cc(-c3ccccc3)no2)cc1Cl | -13% | 45* | 2% | 164% | -6% | +
Cc1oc2c(C)c3oc(=O)c4c(c3cc2c1C)CCCC4 | -34% | 2 | -5% | 0% | -5% | 67
O=C(CSc1nnc(-c2ccco2)n1Cc1ccccc1)c1ccc(F)cc1 | 22% | 36* | -14% | -4% | 16% | 60*
Cn1nccc1C(=O)Nc1ccc2c(c1)OCCO2 | -14% | 43* | 9% | 11% | -1% | 96*
Cc1cc(Cl)c2oc(C(=O)NC3CCC(O)CC3)c(C)c2c1 (stereo not given) | 148% | 21* | -5% | 8% | nt | nt
C/C(=N\NC(=O)CCCNc1ccccc1)c1ccncc1 | -10% | -1 | 5% | -3% | 1% | -4
Cn1cccc1C(=O)OCC(=O)c1cc2ccccc2o1 | -45% | 29* | ? | -2% | 4% | 62*
COc1ccc(Cn2c(C)nc([N+](=O)[O-])c2SCC(=O)O)cc1[N+](=O)[O-] | -4% | -1 | 7% | -12% | 0% | -3
Cc1ccc(S(=O)(=O)Oc2ccccc2/C=N/O)cc1 | -7%[2.29 µM] | -1 | -14% | -3% | -1% | 3
NNC(=O)c1cc2cc3ccccc3nc2s1 | -25% | 45* | 1% | 75% | -2% | 67
CN1CCN(CCCN2c3ccccc3Sc3ccc(Cl)cc32)CC1 | 225% | -5 | -6% | 16µM*! | -30% | -19
Cc1ccc(-c2nn(-c3ccccc3)cc2C(=O)N2CCN(c3ccccn3)CC2)cc1 | 141% | 33 | 9% | ? | 0% | 42*
CCOC(=O)[C@]12Cc3ccsc3[C@H]1N(Cc1ccccc1)C(=O)c1ccccc12 | nt | nt | nt | -10% | nt | nt
